# Source: PubChem BioAssay (NCI)
# This is part of a sample that, as a whole, favours compounds with a hit. Of some 83,000 tested, about 20% had one in any assay.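 Single-dose data. Exposure time 48 hours. Values below 10 considered active.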 Values without a mark were called inactive. Active and inactive are the calls of the source.
# Assays:
# Assay in all cases: NCI-60 one-dose screen, 48 h (100 = growth as untreated, 0 = no growth, -100 = all killed)
# Conditions in all cases: 10 µM unless noted
# NCI-H23 lung = test system: NCI-H23 lung
# NCI-H226 lung = test system: NCI-H226 lung
# NCI-H322M lung = test system: NCI-H322M lung
# HOP-62 NSCLC = test system: HOP-62 NSCLC
# NCI-H460 lung = test system: NCI-H460 lung
# HOP-92 NSCLC = test system: HOP-92 NSCLC
# NCI-H522 lung = test system: NCI-H522 lung
# A549/ATCC NSCLC = test system: A549/ATCC NSCLC
# 786-0 renal = test system: 786-0 renal
# COLO 205 colon = test system: COLO 205 colon
Compound,growth (NCI-H23 lung),growth (NCI-H226 lung),growth (NCI-H322M lung),growth (HOP-62 NSCLC),growth (NCI-H460 lung),growth (HOP-92 NSCLC),growth (NCI-H522 lung),growth (A549/ATCC NSCLC),growth (786-0 renal),growth (COLO 205 colon)
C=CCn1cc(-c2nc3ccccc3s2)c2cc(-c3ccc4c5c(cccc35)C(=O)N(CCO)C4=O)ccc21,99.7%,90.3%,98.8%,90.6%,98.1%,78.7%,88.7%,95%,97.6%,116%
c1ccc(-c2c(-c3ccccc3)[n+](Cc3ccc4ccccc4c3)cn2Cc2ccc3ccccc3c2)cc1,-74.9% (active),-75.8% (active),-20.8% (active),-86.1% (active),-78.6% (active),-83.9% (active),-85.8% (active),-81.8% (active),-92.2% (active),-86.4% (active)
CNC(=O)Nc1ccc(-c2ccc3ncnc(Nc4cccc(Cl)c4)c3c2)cc1,62.9%,68.4%,7.46% (active),71.4%,77.4%,37.8%,-1.3% (active),41.8%,71.4%,66.3%
C=C(C)[C@@H]1CC[C@]2(C(=O)N3CCN(C)CC3)CC[C@]3(C)[C@H](CC[C@@H]4[C@@](C)(CCC(=O)O)[C@H](C(=C)C)CC[C@]43C)[C@@H]12,95.4%,93.3%,98.5%,95.5%,78%,78.6%,73.5%,65.7%,90.2%,94.3%
C#Cc1cccc(Nc2ncnc3cc(NC(=O)CCl)ccc23)c1,-63.5% (active),-42.2% (active),-16.4% (active),-70.3% (active),-58.7% (active),-75.3% (active),-66% (active),-23.7% (active),-79.3% (active),-70.4% (active)
O=C1CCC(C(=O)N/N=C/c2cc(F)ccc2F)N1 (stereo not given),95.3%,99.2%,99.7%,103%,101%,95.4%,93.7%,97.6%,103%,110%
CCOC(=O)CC1CSC(N/N=C/c2ccc(F)c(Br)c2)=N1 (stereo not given),99.8%,104%,109%,94.2%,112%,105%,86.2%,91.2%,100%,110%
C=C(c1ccc(C(=O)O)c(F)c1)c1cc2c(cc1C)C(C)(C)CCC2(C)C,80%,82.6%,101%,76.4%,81.5%,58.4%,78.1%,52%,96.6%,123%
Cc1cc(=O)oc2cc(Oc3nc(Br)cn4c(Br)cnc34)ccc12,63.9%,53.6%,76.8%,51.7%,73.9%,37.2%,54.8%,77.8%,29%,113%
CC1(C)CC[C@]23CC[C@]4(C)[C@H](CC[C@@H]5[C@@]6(C)CCNCC(C)(C)[C@@H]6CC[C@]54C)[C@H]2[C@H]1OC3,95.6%,96.7%,99.8%,97%,23.7%,98.9%,90.1%,79.3%,101%,-21% (active)
N#C/C(=C\c1ccc(-c2cccc(Cl)c2)o1)C(=O)Nc1ncc(Cc2ccc(Cl)cc2)s1,59.6%,74%,33.6%,15.9%,25%,79.8%,83.4%,31.6%,37.3%,83.7%
CCCCCCCCn1ccc2cc(NC(=O)CN=[N+]=[N-])ccc21,102%,95.4%,102%,114%,107%,111%,88.3%,100%,94.1%,118%
COC(=O)c1ccc2cc(OC)c(OC)cc2c1,102%,97.6%,108%,107%,108%,94.4%,98.9%,77.4%,91.9%,122%
CCN(CC)c1ccc(-c2cc(-c3cc(OC)c(OC)c(OC)c3)nc(N3CCC(O)CC3)c2C#N)cc1,0.411% (active),-36.2% (active),18.1%,17.9%,-32.8% (active),-17.6% (active),-52.3% (active),0.627% (active),-22% (active),-60.9% (active)
COc1c2c(cc3c1C(=O)N[C@@H]1[C@@H](O)[C@@H](O)[C@H](O)C[C@@H]31)OCCO2,104%,92.6%,93.5%,99.9%,109%,91.6%,93.4%,96.5%,97.4%,103%
O=C(/C=C/c1ccccc1)c1cccc2ccccc12,26.2%,41.2%,57.5%,37.7%,10.6%,47.3%,17.2%,39%,83.5%,97.7%
CCOC(=O)C(CCN(C)C)c1ccccc1 (stereo not given),94.4%,90.3%,91.9%,88.8%,105%,78.8%,84.5%,91.8%,98.1%,116%
Clc1ccc(-c2nc(C(Cl)Cl)nc3cc(-c4ccccc4)nn23)cc1,-3.66% (active),84.6%,-50.5% (active),14.6%,-54.6% (active),49.4%,22.6%,-12.7% (active),79.9%,-8.35% (active)
COc1ccc2c(c1)C(C)Cc1c(ncnc1-n1cnc3cc(C)ccc31)N2C (stereo not given),30.4%,60%,48.6%,28.4%,3.98% (active),-2.48% (active),11.7%,13.6%,12.3%,-46.9% (active)
CCCCCCCCn1ccc2cc(NC(=O)CN3CCN(c4cc(C)nc(Cl)n4)CC3)ccc21,81.7%,82.2%,89.5%,119%,91.8%,81.1%,76.2%,87.4%,94.6%,106%
COCC(=O)Oc1cc(-c2ccc(C)cc2C)c(OC(=O)COC)c(-c2ccc(C)cc2C)c1,68.8%,59.8%,79%,61.5%,17.4%,66.7%,30.9%,43.7%,69.6%,48.4%
C[C@H]1[C@H](C)CC[C@]2(C(=O)NCCNCCN)CC[C@]3(C)C(=CC[C@@H]4[C@@]5(C)CCC(=O)C(C)(C)[C@@H]5CC[C@]43C)[C@H]12,94.2%,99.3%,85%,81.1%,-80% (active),52.9%,54.3%,42.4%,80.7%,-49.9% (active)
CC1(C)N=C(N)N=C(N)N1c1cc(Cl)ccc1Cl,74.4%,94.3%,119%,92.8%,32.3%,94%,52.7%,86.7%,110%,87.5%
COc1ccc(Cl)cc1Nc1nc(C(F)(F)F)ccc1C(=O)N/N=C/c1ccc([N+](=O)[O-])cc1,18%,13.6%,-1.09% (active),11.4%,0.872% (active),-47.7% (active),-8.55% (active),6.02% (active),8.42% (active),9.91% (active)
O=c1cc(CP(=O)(O)O)c2cc(O)c(-c3ccccc3)cc2o1,101%,101%,101%,103%,104%,95.7%,94.7%,106%,104%,108%
CCOC(=O)c1cnn(CC(C)O)c1NC(=O)NCc1ccccc1C(F)(F)F (stereo not given),98.8%,104%,97.5%,102%,109%,84.5%,60.8%,82.1%,93.8%,112%
Nc1cc(-c2ccc(Cl)cc2)nn1-c1nnc(/C=C/c2ccco2)c(=O)[nH]1,58.8%,47.4%,24.4%,71.3%,20.4%,60.3%,74.9%,37.3%,46.9%,72.6%
